NLRP3 yeast inh = NALP3 inhibition in yeast; Yeast reconstituted NLRP3/ASC/caspase-1, beta-gal luminescence, 24 h; inhibition, % at 10 µM; hit rate 0.39% among 330,000;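 active = inhibition of 50% or more; inactive = inhibition below 50%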
tim10-1 inh = inhibits growth of tim10-1 mutant yeast; AID 463190; inhibition, % at 20 µM; hit rate 2.2% among 330,000; S. cerevisiae tim10-1 ts strain growth, BacTiter-Glo, 24 h;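 active = inhibition of at least 40%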;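 also: mutant grown at 25 °C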
tim23-1 inh = tim23-1 yeast growth inhibition. S. cerevisiae tim23-1 growth, BacTiter-Glo luminescence, 24 h. inhibition, % at 20 µM. hit rate 1.3% among 330,000. AID 463212;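 active = growth inhibition of the mutant yeast at or above 50%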;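 also: temperature-sensitive mutant grown at 25 °C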
CR mimetic SO = yeast age-related superoxide inhibition as caloric restriction mimetic. S. cerevisiae aged cells, superoxide DHE fluorescence; stronger effect = lower value. superoxide response (% of plate mean), % at 10 µM. hit rate 0.18% among 330,000. AID 2690;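 active = superoxide response under a set limit, about three screen SD below normal, cut at about 65% in these data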;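 also: yeast aged for seven days with compound at 30 °C before DHE staining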
TIM10 inh = TIM10 yeast growth inhibition; inhibition, % at 10 µM; hit rate 1.4% among 330,000; S. cerevisiae TIM10 strain growth, BacTiter-Glo luminescence, 24 h;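 active = inhibition of 40% or more at the single tested concentration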;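 also: wild-type TIM10 isogenic control strain grown at permissive 25 °C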
tim10-1 conf = confirmation of tim10-1 mutant yeast growth inhibitors. hit rate 56% among 7,400. S. cerevisiae tim10-1 ts strain growth, BacTiter-Glo, 24 h. shares compounds with tim10-1 inh. inhibition, % at 20 µM;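 active = inhibition of yeast growth at or above a set limit in either of two repeat tests at 20 µM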;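 also: tim10-1 mutant grown at permissive 25 °C to find synthetic lethal compounds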
TIM10 conf = TIM10 yeast growth inhibition, confirmed; shares compounds with TIM10 inh; S. cerevisiae tim10 strain growth, BacTiter-Glo luminescence, 24 h; inhibition, % at 10 µM; hit rate 63% among 4,600;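 active = inhibition of yeast growth at or above a set limit in either of two replicates at 10 µM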; also: this counterscreen used the strain with wild-type TIM10
tim23-1 confirm = confirmation of tim23-1 mutant yeast growth inhibitors | S. cerevisiae tim23-1 growth, BacTiter-Glo luminescence, 24 h | AID 463218 | hit rate 83% among 4,400 | shares compounds with tim23-1 inh | inhibition, % at 20 µM;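 active = inhibition above about 39% in either of two replicate wells at 20 µM, limit read from the data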;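 also: temperature-sensitive tim23-1 mutant grown at 25 °C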
Each line names hits and unclear results; the compound was inactive in the other large screens (follow-up assays come after a bar, where shown). Most compounds without a hit are left out; they make up all but 3.8% or so of the library.

Cc1ccc(OCc2cc(C(=O)NC(C)Cc3cccc(C)n3)no2)cn1 (configuration not stated)	none
O=c1c(Cc2ccccc2)c(O)ccn1Cc1ccc2c(c1)OCO2	none
CCCCC(=O)Nc1ccc(C(=O)NCCN2CCOCC2)cc1	none
O=C(CN1CCN(Cc2ccccc2Cl)C1=O)N1CCCCCC1	none
Cc1ccccc1NC(=S)NCc1ccc2[nH]c3c(c2c1)CCCC3	tim10-1 inh 48.5, tim23-1 inh 55.6, TIM10 inh 47.1 | tim10-1 conf inactive | TIM10 conf 43.4 | tim23-1 confirm 48.2
Cc1cc(C)n2nc(C(=O)Nc3ccn(Cc4ccccc4C)n3)cc2n1	none
CCn1c(SCC(O)c2ccccc2)nnc1-c1ccccc1 (configuration not stated)	none
Cc1cc(C)n(S(=O)(=O)c2ccc(Cl)c(Cl)c2Cl)n1	none
COc1cnc(-c2ccccn2)nc1Sc1cccc(Cl)c1	tim10-1 inh 44, tim23-1 inh 63 | tim10-1 conf inactive | tim23-1 confirm 55
CCOc1ccc(/C=N/NC(=O)c2ccc(F)cc2)cc1CN1CC2CC(C1)c1cccc(=O)n1C2 (configuration not stated)	none
O=C(Nc1ccc2c(c1)OCO2)c1ccc2c(c1)OCO2	none
CCc1ccc(CNC(=O)C2Cc3cc(S(=O)(=O)N4CCCC4)ccc3N2C(C)=O)cc1 (configuration not stated)	none
O=C(NC(=S)NCCc1ccccc1)c1ccccc1	tim10-1 inh 44.9, tim23-1 inh 55.4, TIM10 inh 42.7 | tim10-1 conf inactive | TIM10 conf 41.5 | tim23-1 confirm 47.7
CC(O)[C@H]1CC[C@H]2[C@@H]3CC[C@H]4C[C@@H](O)CC[C@]4(C)[C@H]3C(=O)C[C@]12C (some centres not stated)	none
O=C(Nc1ccccc1Cl)c1ccc(Cl)cc1Cl	none
COc1cc(/C=C/c2sc3ccccc3[n+]2CCCS(=O)(=O)[O-])ccc1O	tim10-1 inh 45, tim23-1 inh 52 | tim10-1 conf 44 | tim23-1 confirm 50
Cc1cc(C(=O)N2CCCC(C(=O)c3ccc4ccccc4c3)C2)nn1C (configuration not stated)	none
Cc1cc(C(=O)OCC(=O)N(C)c2ccccc2)ccc1[N+](=O)[O-]	none
N/C(=N\OC(=O)CCC1CCCCC1)c1ccc([N+](=O)[O-])cc1	tim10-1 inh 83, tim23-1 inh 67, TIM10 inh 60 | tim10-1 conf 79 | TIM10 conf 51 | tim23-1 confirm 70
CC(=O)/C=C/c1ccccc1Oc1c(F)c(F)nc(F)c1F	tim10-1 inh 45, tim23-1 inh 54 | tim10-1 conf 41 | tim23-1 confirm 40
COc1ccc2sc3ccccc3c(=O)c2c1OC	tim10-1 inh 41, tim23-1 inh 58, TIM10 inh 52 | tim10-1 conf 57 | TIM10 conf 50 | tim23-1 confirm 64
O=C(OC1CCCCC1)c1ccc(NC(=O)c2ccco2)cc1	tim10-1 inh 44.2, tim23-1 inh 53.6 | tim10-1 conf inactive | tim23-1 confirm 70.2
COc1ccc(C(=O)O/N=C(\N)c2ccccc2)cc1	tim10-1 inh 70.7, tim23-1 inh 79.8, TIM10 inh 57.5 | tim10-1 conf 68.0 | TIM10 conf 56.4 | tim23-1 confirm 78.8
CC(NC(=O)c1ccc([N+](=O)[O-])o1)C1CC2CCC1C2 (configuration not stated)	tim10-1 inh 75, tim23-1 inh 62, TIM10 inh 63 | tim10-1 conf 79 | TIM10 conf 68 | tim23-1 confirm 48
CCOC(=O)C(C)CC(C)C(=O)N1CCOCCOCCN(C(=O)C(C)CC(C)C(=O)OCC)CCOCC1 (configuration not stated)	none
O=C(/C=C/c1ccccc1)CC(O)(c1ccccc1)C(F)(F)C(F)F (configuration not stated)	tim10-1 inh 44, tim23-1 inh 56 | tim10-1 conf 41 | tim23-1 confirm inactive
CN1C(=O)/C(=C\c2cc(N=Nc3ccccc3)ccc2O)SC1=S	tim10-1 inh 42.1, tim23-1 inh 61.9 | tim10-1 conf inactive | tim23-1 confirm 67.3
O=C1/C(=C/c2cccs2)CCC/C1=C\c1cccs1	none
CNC(=S)/N=C/NOCc1ccc(Cl)cc1Cl	tim10-1 inh 66, tim23-1 inh 58, TIM10 inh 51 | tim10-1 conf 47 | TIM10 conf 62 | tim23-1 confirm 66
O=C(NC(=S)NCc1ccccc1)c1ccccc1F	tim10-1 inh 40.1, tim23-1 inh 51.3 | tim10-1 conf 26.9 | tim23-1 confirm inactive
Cc1ccc(CCNC(=O)c2nc(CS(=O)(=O)c3ccc(Cl)cc3)no2)cc1	none
N/C(=N\OC(=O)c1ccc2ccccc2c1)c1ccncc1	tim10-1 inh 65.0, tim23-1 inh 51.0 | tim10-1 conf 55.2 | tim23-1 confirm 54.9
Cc1occc1C(=O)O/N=C(\N)c1ccc(Cl)cc1	tim10-1 inh 65.6, tim23-1 inh 82.3, TIM10 inh 47.2 | tim10-1 conf inactive | TIM10 conf 38.4 | tim23-1 confirm 76.5
COc1cc(N=c2ssnc2Cl)cc(OC)c1	tim10-1 inh 55, tim23-1 inh 76 | tim10-1 conf 58 | tim23-1 confirm 79
COc1ccc(C)cc1NC(=O)CSc1ccc(-c2sc(C)nc2C)nn1	none
Cc1cc(C(=O)O/N=C(\N)c2ccc(C(C)(C)C)cc2)no1	tim10-1 inh 46.9, tim23-1 inh 69.6, TIM10 inh 60.9 | tim10-1 conf 58.0 | TIM10 conf 45.3 | tim23-1 confirm 78.0
CC(C)(C)C(=O)O/N=C(\N)COc1cccc(Cl)c1	tim10-1 inh 40, tim23-1 inh 80, TIM10 inh 67 | tim10-1 conf inactive | TIM10 conf 74 | tim23-1 confirm 69
